Sampled rows, rich in hits. Any-hit rate of the full collection: about 19%.
IL-1B inflam inh = inhibitors of inflammasome signaling (IL-1 beta secretion); activity change, % at 57.5 µM; AID 743279; THP-1 LPS/ATP IL-1B secretion, AlphaLISA, 16 h; hits give low values; hit rate 4.7% among 360,000; in the data active = activity change below about -50%; inconclusive = mostly about -30% to -49%
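Secreted IL-1B measured by AlphaLISA bead assay after 16 h compound exposure of THP-1 cells; compounds (final up to 57.5 uM) added 1 h before LPS (250 ng/mL) and ATP (1.25 mM) stimulation; lower signal means less secretion.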
uPA generation = inhibitors of cell surface uPA generation. cell surface uPA generation assay, qHTS. Potency, µM (series often up to 38.3 µM), usual class: inhibitors. hit rate 0.31% among 330,000; active = well fitted inhibition curve with a large enough effect; inconclusive = small, poorly fitted or top-dose-only effect; inactive = no such curve, though single readings can be large or run the other way; tested in mouse RAW 264.7 cells; also: nearly all actives have a fitted effect of over 55% in size
TDP1 cell noCPT = qHTS for Inhibitors of human tyrosyl-DNA phosphodiesterase 1 (TDP1): qHTS in cells in absence of CPT; Potency, µM (titrated, usually from 46.2 µM), hits mostly inhibitors; DT40 Tdp1-/- hTDP1 cells, no CPT, ATP luminescence, 48 h; hit rate 15% among 420,000; also: nearly all actives have a fitted effect of over 55% in size
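Compound effects on proliferation are scored in DT40 Tdp1-/-;hTDP1 cells in the absence of CPT. ATP levels (CellTiter-Glo luminescence) are recorded after a ≥48 hr, 37 °C incubation.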
HT1080 IDH1KD tx = kills HT-1080 cells with IDH1 knockdown; AID 686971; Potency, µM (top dose mostly 46.1 µM), actives largely listed as cytotoxic; hit rate 2% among 360,000; HT-1080 IDH1 knockdown viability, ATP luminescence, 48 h
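CellTiter-Glo luminescence after 48 h compound exposure at 37 degrees C of IDH1-knockdown HT-1080 cells in 5% FBS RPMI. %Activity scaled between DMSO wells and cell-free media wells, with curves fitted and assigned curve classes.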
HT1080-NT tox = kills 2HG-producing HT-1080-NT fibrosarcoma cells | HT-1080-NT fibrosarcoma viability, CellTiter-Glo ATP luminescence, 48 h | Potency, µM (titrated, usually from 46.1 µM), actives largely listed as cytotoxic | hit rate 1.6% among 360,000;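 also: NT is the 2HG producing partner of a matched IDH1 knockdown line; nearly all actives have a fitted effect of over 55% in size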
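750 cells/well, RPMI + 5% FBS; 2 h settle, compound pin-transfer, 48 h at 37 degrees C. CellTiter-Glo 10 min RT, luminescence. Normalized to DMSO and media-only wells.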
DT40 TDP1 CPT = growth inhibition of DT40 Tdp1-/-;hTDP1 cells with camptothecin (screen for TDP1 inhibitors). chicken DT40 Tdp1-/-;hTDP1 cells + 20 nM CPT, ATP luminescence, 48 h. Potency, µM (series often up to 46.2 µM), hits mostly inhibitors. hit rate 12% among 420,000; also: nearly all actives have a fitted effect of over 55% in size
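Chicken DT40 Tdp1-/- cells stably complemented with human TDP1 were seeded at 400 cells/well in medium containing 20 nM camptothecin, exposed to pin-transferred compounds, and grown at 37 °C for at least 48 hr. Viability was read as ATP luminescence.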
Large screens that a line does not name were inactive. Unless noted, calls follow the shape of the dose curve; as a rule, active = well fitted curve in the direction sought with a large enough effect; inconclusive = small, poorly fitted or top-dose-only effect, or another doubt; inactive = no such curve, though single readings can be large; an effect the other way counts as inactive or inconclusive.

O=C(CC(c1ccc(F)cc1)c1ccco1)Nc1nccs1 (stereo not drawn)	TDP1 cell noCPT inconclusive, HT1080 IDH1KD tx inconclusive
CCOc1ncccc1C(=O)OCC(=O)c1cccc(Br)c1	none
CC(=O)NCCNc1cc(-c2ccccc2CN(C)C)ncn1	none (no result: IL-1B inflam inh, uPA generation, HT1080 IDH1KD tx, HT1080-NT tox)
O=C(O)C1=NN(c2cc(Cl)c(S(=O)(=O)O)cc2Cl)C(=O)C1	none
CC(C)c1ccc(NC(=O)C2(C)Cc3c(-c4cccc(C(F)(F)F)c4)ccnc3O2)cc1 (stereo not drawn)	TDP1 cell noCPT inconclusive, DT40 TDP1 CPT 16µM (no result: uPA generation)
CS(=O)(=O)N1CCC(Oc2ccccc2C(=O)NC(C2CC2)C2CC2)CC1	none (no result: uPA generation)
O=[N+]([O-])c1cccc2ccc(/C=C/c3cccc(Br)c3)nc12	TDP1 cell noCPT inconclusive
COc1cccc(C(=O)C2CCCN(C(=O)c3ccc(C#CC(C)(C)O)cc3)C2)c1 (stereo not drawn)	TDP1 cell noCPT 15µM, DT40 TDP1 CPT 18µM
CCc1ccc2oc(-c3ccc(C)c(NC(=O)Cc4ccccc4)c3)nc2c1	none (no result: IL-1B inflam inh, uPA generation, HT1080 IDH1KD tx, HT1080-NT tox)
CCCCN(C(=O)CSc1nn(-c2ccc(F)cc2)c(=S)s1)c1c(N)n(CCCC)c(=O)[nH]c1=O	IL-1B inflam inh -72, TDP1 cell noCPT 29µM, DT40 TDP1 CPT inconclusive
Cc1cccc(NC(=O)c2nc(-c3ccccc3)n(-c3ccccc3)n2)c1C	IL-1B inflam inh inconclusive, TDP1 cell noCPT inconclusive
Oc1ccc(NCc2ccccc2OCc2ccc(Cl)cc2)cc1	TDP1 cell noCPT 21µM, DT40 TDP1 CPT 29µM (no result: IL-1B inflam inh, uPA generation, HT1080 IDH1KD tx, HT1080-NT tox)
O=C(/C=C/[C@H]1O[C@@H](n2cnc3c(NC(=O)c4ccccc4)ncnc32)[C@H](O)[C@@H]1O)NCCc1ccc(F)cc1	IL-1B inflam inh inconclusive (no result: uPA generation)
CCOc1ccc(CN2C(=O)c3ccccc3Sc3ccc(C(=O)NCc4ccc(C)cc4)cc32)cc1	none (no result: IL-1B inflam inh, uPA generation, HT1080 IDH1KD tx, HT1080-NT tox)
Cc1c(Cl)ccc2c(C(=O)NCCN3CCCCC3)cc(-c3ccccn3)nc12	IL-1B inflam inh -97, TDP1 cell noCPT 9.2µM, HT1080 IDH1KD tx 23µM, HT1080-NT tox inconclusive, DT40 TDP1 CPT inconclusive
Cc1ccccc1NC(=O)/C=C/c1ccc([N+](=O)[O-])s1	IL-1B inflam inh -102, TDP1 cell noCPT 0.82µM, HT1080 IDH1KD tx 3.7µM, HT1080-NT tox 4.1µM, DT40 TDP1 CPT 0.92µM
CC(C)c1ccc(NC(=O)N2CCc3ccccc3C2)cc1	IL-1B inflam inh -59.1, TDP1 cell noCPT inconclusive, DT40 TDP1 CPT inconclusive
CCN(CC)CCNCC(O)(c1ccc(Cl)cc1)c1ccc(Cl)cc1	IL-1B inflam inh -86.6, TDP1 cell noCPT 16.4µM, HT1080 IDH1KD tx 20.6µM, HT1080-NT tox 20.6µM, DT40 TDP1 CPT inconclusive
Cc1ccc(N(Cc2ccccc2)C(=O)c2cc(S(=O)(=O)N3CCOCC3)ccc2Cl)cc1	IL-1B inflam inh inconclusive, TDP1 cell noCPT 7.3µM, DT40 TDP1 CPT 12µM
COc1ccccc1CCc1nnc(CCC(=O)NCC[C@@H]2C[C@@H]3C=C[C@H]2C3)o1	TDP1 cell noCPT 18.4µM, DT40 TDP1 CPT 14.6µM
CN1CCCC(C)(C(=O)Nc2cccc(Oc3ccccc3)c2)C1 (stereo not drawn)	TDP1 cell noCPT inconclusive, DT40 TDP1 CPT inconclusive (no result: uPA generation)
CCC(C)NC(=O)c1ccc(Cn2c(=O)c3cccn3c3cccnc32)cc1 (stereo not drawn)	TDP1 cell noCPT inconclusive (no result: IL-1B inflam inh, uPA generation, HT1080 IDH1KD tx, HT1080-NT tox)
Cc1ccc2nc(C)c(Cl)c(=O)n2c1	none
Cc1cc(C)c(NC(=O)Cn2nnc3sc4c(c3c2=O)CCC(C(C)(C)C)C4)c(C)c1 (stereo not drawn)	TDP1 cell noCPT 21µM, DT40 TDP1 CPT 15µM (no result: IL-1B inflam inh, uPA generation, HT1080 IDH1KD tx, HT1080-NT tox)
Cc1cnc(CNc2cc(-c3cccnc3)ncn2)cn1	TDP1 cell noCPT inconclusive (no result: IL-1B inflam inh, uPA generation, HT1080 IDH1KD tx, HT1080-NT tox)

Source: PubChem (National Center for Advancing Translational Sciences (NCATS))
